17 compounds from PubChem BioAssay (EPA / NIEHS) can be followed below.

The target in assay [1] is rat Somatostatin Receptor (SST), Sstr1 (gene 25033) (UniProt P28646). Kind of assay: NVS_GPCR_rSST: NovaScreen (NVS) G Protein-Coupled Receptor Assay for rat Somatostatin Receptor (SST) (AID 2283314). In outline:
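Single-concentration duplicate screen (25 uM), then concentration-response up to 50 uM for chemicals passing a threshold such as 30% inhibition. Membranes came from rat forebrain. Binding was measured 1 h post-dose by filter radiodetection and scintillation, relative to DMSO.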

Assay [2] has as its target rat Vasopressin 1 Receptor (V1), Avpr1a (gene 25107) (UniProt P30560). The assay can be described thus: NVS_GPCR_rV1: NovaScreen (NVS) G Protein-Coupled Receptor Assay for rat Vasopressin 1 Receptor (V1) (AID 2283316). In outline: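 Concentration-response up to 50 uM for chemicals passing a threshold such as 30% inhibition in an initial duplicate 25 uM screen. Displacement of radioligand from rat liver membranes measured after 1.5 h by filtration and scintillation.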

Assay [3] in a line: NVS_IC_rCaDHPRCh_L: NovaScreen (NVS) Ion Channel Assay for rat Calcium Channel, Type L, Dihydropyridine Site (CaDHPRCh_L) (AID 2283320). In short, it runs like this: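 Rat cortex membrane preparation; dihydropyridine-site radioligand displacement read 1 h post-dose by filtration and scintillation. Primary single-point screen 25 uM in duplicate, then concentration series to 50 uM maximum; DMSO as negative control.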

The target in assay [4] is Sodium channel protein type 1 subunit alpha (Rattus norvegicus) (UniProt P04774). The assay can be described thus: NVS_IC_rNaCh_site2: NovaScreen (NVS) Ion Channel Assay for rat Sodium Channel, Site 2 (NaCh) (AID 2283322).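 Also: hit means loss of radioligand binding signal relative to DMSO so AC50 marks displacement.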 In outline: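 Initial duplicate single-point testing at 25 uM, followed by concentration-response runs for actives. Binding of radioligand to rat forebrain membranes quantified after 1 h via filter-based radiodetection.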

Assay [5] concerns the target rat Neonicotinoid receptor (NNR), Chrna7 (gene 25302) (UniProt Q05941). The assay can be described thus: NVS_LGIC_rNNR_BungSens: NovaScreen (NVS) Ligand-Gated Ion Channel Assay for rat Neonicotinoid receptor (NNR) (AID 2283315). In outline: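 Rat cortical membrane preparation incubated 2.5 h with tritiated or iodinated radioligand and test chemical. Bound radioactivity was filtered and counted by scintillation, and displacement was analysed against DMSO.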

Assay [6] deals with bovine Gamma-Aminobutyric Acid Type A Receptor BDZ, alpha 5 site (GABARa5), GABRA5 (gene 523515) (UniProt Q08E50). The assay can be described thus: NVS_LGIC_bGABARa5: NovaScreen (NVS) Ligand-Gated Ion Channel Assay for bovine Gamma-Aminobutyric Acid Type A Receptor BDZ, alpha 5 site (GABARa5) (AID 2283323). In outline: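 Tested first in duplicate at a single 25 uM, with hits re-run in concentration series to a 50 uM maximum. Bovine hippocampal membranes; specific radioligand displacement measured by filter scintillation counting 1 hr post-dose.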
bovine Gamma-Aminobutyric Acid Type A Receptor BDZ, alpha 5 site (GABARa5), GABRA5 (gene 523515), sequence (Q08E50 whole entry, looked up): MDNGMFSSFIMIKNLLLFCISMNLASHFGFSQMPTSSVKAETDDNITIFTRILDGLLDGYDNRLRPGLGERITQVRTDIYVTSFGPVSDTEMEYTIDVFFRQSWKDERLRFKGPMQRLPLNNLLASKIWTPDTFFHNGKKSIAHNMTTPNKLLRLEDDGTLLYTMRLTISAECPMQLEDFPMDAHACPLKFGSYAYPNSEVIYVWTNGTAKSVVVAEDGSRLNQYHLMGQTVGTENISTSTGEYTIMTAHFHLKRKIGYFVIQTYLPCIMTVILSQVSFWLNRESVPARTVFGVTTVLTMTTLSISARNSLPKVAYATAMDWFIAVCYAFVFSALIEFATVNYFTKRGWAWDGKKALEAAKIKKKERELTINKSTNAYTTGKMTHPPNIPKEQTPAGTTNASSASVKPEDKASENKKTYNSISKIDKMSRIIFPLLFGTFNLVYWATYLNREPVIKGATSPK

The target in assay [7] is rat Opioid Receptor, Non-selective Sodium (Na+) Binding, Oprm1 (gene 25601) (UniProt P33535). Kind of assay: NVS_GPCR_rOpiate_NonSelectiveNa: NovaScreen (NVS) G Protein-Coupled Receptor Assay for rat Opioid Receptor, Non-selective Sodium (Na+) Binding (AID 2283311). In outline: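 Filtration radioligand binding on rat forebrain membrane preparations, read 1.5 h after dosing. Single-concentration 25 µM primary screen in duplicate, followed by singleton concentration series to 50 µM max for actives; DMSO baseline.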
rat Opioid Receptor, Non-selective Sodium (Na+) Binding, Oprm1 (gene 25601), sequence (P33535 whole entry, looked up): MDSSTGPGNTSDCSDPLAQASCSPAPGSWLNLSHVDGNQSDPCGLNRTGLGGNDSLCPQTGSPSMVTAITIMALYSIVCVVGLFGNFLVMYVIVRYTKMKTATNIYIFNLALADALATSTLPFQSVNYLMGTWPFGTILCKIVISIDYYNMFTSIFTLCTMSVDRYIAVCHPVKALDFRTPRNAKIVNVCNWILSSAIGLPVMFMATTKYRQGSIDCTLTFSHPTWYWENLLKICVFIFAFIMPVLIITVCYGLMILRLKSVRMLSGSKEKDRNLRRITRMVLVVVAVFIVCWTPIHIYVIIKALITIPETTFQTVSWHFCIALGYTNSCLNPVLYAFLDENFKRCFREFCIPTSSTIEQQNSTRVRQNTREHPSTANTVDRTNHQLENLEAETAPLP

Assay [8] addresses rat Opioid Receptor, Non-selective Binding, Oprm1 (gene 25601) (UniProt P33535). Kind of assay: NVS_GPCR_rOpiate_NonSelective: NovaScreen (NVS) G Protein-Coupled Receptor Assay for rat Opioid Receptor, Non-selective Binding (AID 2283318). In short, it runs like this:
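Filter-based radioligand displacement using rat forebrain membrane preparations, measured 1.5 h post-dosing. Single-concentration duplicate screen at 25 uM, follow-up in concentration series; activity taken as signal loss relative to DMSO.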

Assay [9] deals with rat Neurokinin-3 Receptor (NK3), Tacr3 (gene 24808) (UniProt P16177). The assay can be described thus: NVS_GPCR_rNK3: NovaScreen (NVS) G Protein-Coupled Receptor Assay for rat Neurokinin-3 Receptor (NK3) (AID 2283310). In short, it runs like this: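 Filter-based radioligand displacement on rat cortex membrane preparations, read by scintillation 2 h post-dose. Chemicals first tested in duplicate at 25 uM; actives followed up in concentration series with a 50 uM maximum.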
rat Neurokinin-3 Receptor (NK3), Tacr3 (gene 24808), sequence (P16177 whole entry, looked up): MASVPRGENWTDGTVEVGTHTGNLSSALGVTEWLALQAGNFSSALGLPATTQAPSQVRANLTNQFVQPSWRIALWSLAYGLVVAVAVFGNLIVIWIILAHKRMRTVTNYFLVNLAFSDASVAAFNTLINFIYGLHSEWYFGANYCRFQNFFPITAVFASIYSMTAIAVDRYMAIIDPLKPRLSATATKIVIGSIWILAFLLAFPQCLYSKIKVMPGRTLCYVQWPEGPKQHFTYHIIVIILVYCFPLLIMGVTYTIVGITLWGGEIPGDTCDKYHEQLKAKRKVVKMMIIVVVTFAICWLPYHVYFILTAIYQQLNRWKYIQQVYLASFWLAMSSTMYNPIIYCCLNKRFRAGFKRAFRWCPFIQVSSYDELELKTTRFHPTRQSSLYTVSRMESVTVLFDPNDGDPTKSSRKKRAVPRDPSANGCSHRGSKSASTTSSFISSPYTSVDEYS

In the next assay the test system is NCBI gene 24521. Kind of assay: NVS_IC_rKATPCh: NovaScreen (NVS) Ion Channel Assay for rat Potassium Channel, ATP-Sensitive (KATPCh) (AID 2283319). In outline:
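Primary duplicate screen at 25 uM, then singleton concentration series to 50 uM maximum, in a rat cortex membrane radioligand displacement assay. Binding measured by filtration and scintillation 2 h post-dose; DMSO baseline.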

Records with an inconclusive call do not appear. Calls of active or inactive are those of the source. The calls were made as follows: active = hit-call score of the fitted dose curve at least 0.9, where 1 is the maximum; inconclusive = response in the unintended direction; inactive = score below 0.9.

rat Neonicotinoid receptor (NNR), Chrna7 (gene 25302), sequence (Q05941 whole entry, looked up): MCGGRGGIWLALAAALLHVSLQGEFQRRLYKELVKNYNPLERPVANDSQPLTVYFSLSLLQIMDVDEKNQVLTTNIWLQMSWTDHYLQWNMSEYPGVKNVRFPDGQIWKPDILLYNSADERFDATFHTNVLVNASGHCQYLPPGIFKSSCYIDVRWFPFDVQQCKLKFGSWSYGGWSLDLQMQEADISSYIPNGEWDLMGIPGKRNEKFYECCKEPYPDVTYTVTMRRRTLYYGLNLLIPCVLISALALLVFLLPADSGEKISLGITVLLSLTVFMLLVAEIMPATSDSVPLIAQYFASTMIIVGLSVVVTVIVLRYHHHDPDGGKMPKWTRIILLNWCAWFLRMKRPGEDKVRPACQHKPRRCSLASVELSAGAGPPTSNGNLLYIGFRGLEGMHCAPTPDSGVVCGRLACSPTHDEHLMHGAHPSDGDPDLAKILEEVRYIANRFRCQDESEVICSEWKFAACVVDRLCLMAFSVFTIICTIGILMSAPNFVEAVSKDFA
rat Somatostatin Receptor (SST), Sstr1 (gene 25033), sequence (P28646 whole entry, looked up): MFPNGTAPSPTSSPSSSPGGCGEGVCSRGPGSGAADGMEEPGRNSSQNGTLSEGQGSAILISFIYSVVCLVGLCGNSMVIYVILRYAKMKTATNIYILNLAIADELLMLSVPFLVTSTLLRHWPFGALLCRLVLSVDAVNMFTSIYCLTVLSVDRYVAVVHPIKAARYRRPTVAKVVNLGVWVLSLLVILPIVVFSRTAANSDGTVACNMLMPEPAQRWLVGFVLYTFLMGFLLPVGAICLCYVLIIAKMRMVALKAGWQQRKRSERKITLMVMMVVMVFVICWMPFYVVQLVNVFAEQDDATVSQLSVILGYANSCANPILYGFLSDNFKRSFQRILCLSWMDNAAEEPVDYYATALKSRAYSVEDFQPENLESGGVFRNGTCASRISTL
rat Opioid Receptor, Non-selective Binding, Oprm1 (gene 25601), sequence (P33535 whole entry, looked up): as the sequence (P33535 whole entry, looked up) above
rat Vasopressin 1 Receptor (V1), Avpr1a (gene 25107), sequence (P30560 whole entry, looked up): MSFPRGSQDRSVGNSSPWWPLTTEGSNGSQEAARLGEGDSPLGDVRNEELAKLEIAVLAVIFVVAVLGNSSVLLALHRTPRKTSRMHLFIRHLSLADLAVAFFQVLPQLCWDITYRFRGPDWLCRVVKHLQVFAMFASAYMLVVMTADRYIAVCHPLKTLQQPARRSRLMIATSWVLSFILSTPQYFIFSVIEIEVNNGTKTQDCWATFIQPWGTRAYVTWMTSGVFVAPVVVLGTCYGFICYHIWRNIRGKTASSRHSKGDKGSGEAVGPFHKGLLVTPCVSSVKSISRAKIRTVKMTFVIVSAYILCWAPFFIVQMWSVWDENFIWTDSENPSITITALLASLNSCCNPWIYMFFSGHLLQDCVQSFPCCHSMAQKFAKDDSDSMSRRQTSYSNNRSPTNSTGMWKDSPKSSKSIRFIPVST

Take `O=C(O)CCN(C1(C(=O)NO)CCCC1)S(=O)(=O)c1ccc(Oc2ccc(F)cc2)cc1`: in assay [1], the compound was classed as inactive.

For `CCCN(C1CCN(C(=O)C2CCNCC2)CC1)[C@@H]1CCc2ccc(OC)cc2C1`, the call in assay [2] and in assay [3] was inactive. In addition, the AC50 in [4] was 7.66 µM (active).

As for `CC(C)CC(C)(O)C#CC(C)(O)CC(C)C` (stereo not given), in [4], the compound was classed as inactive.

`CC(C)CCO`: in [5], the result was inactive.

For the compound `CNCc1ccc(NC(=O)c2c[nH]c3c2C(=O)CCC3)cc1`, the compound was classed as inactive in assay [6].

`O=P(OC(CCl)CCl)(OC(CCl)CCl)OC(CCl)CCl`: the AC50 in [3] was 6.41 µM (active). Further, the result in [4] was inactive.

Regarding `CCn1nc(Cc2ccccc2)cc1C1CCN(C[C@H]2C[C@H](N(C)[C@@H](C(=O)O)C(C)C)C[C@@H]2c2cccc(F)c2)CC1`, the AC50 in assay [7] was 7.28 µM (active); in assay [5] it was 15.5 µM (active); in assay [8], 4.11 µM (active); in assay [3] it was 4.21 µM (active); in assay [4], 17.4 µM (active).

Take `Cc1[nH]cnc1C[C@H]1CCc2c(C)c3ccccc3n2C1=O`: in assay [5], the compound was classed as inactive. For the same compound, the AC50 in [8] is 9.93 µM (active); in assay [3], 1.5 µM (active); in [4] it was 10.4 µM (active).

Turning to `CN(C)c1ccc(N=NS(=O)(=O)O)cc1`, the compound was called inactive (in [9]; with NCBI gene 24521). For the same compound, the AC50 in assay [8] is 31.6 µM (active).

`CCCCCCCCO`: in the assay with NCBI gene 24521, the outcome was inactive.

Take `CNS(=O)(=O)c1cc(C(=O)N2CCC(CCN3C4CCC3CC(n3c(C)nc5ccccc53)C4)(c3cccc(F)c3)CC2)c(Cl)cc1F` (stereo not given): the AC50 in [9] was 5.41 µM (active); in assay [7], 16.1 µM (active); in [5], 26.3 µM (active); in assay [8], 10.1 µM (active); in assay [3], 6.97 µM (active); in assay [4], 13.1 µM (active). Moreover, the outcome in [1] was inactive.

On to `CCc1cc(SCc2sc(-c3ccc(C(F)(F)F)cc3)nc2CN2CCN(c3ccc(OC)cc3)CC2)ccc1OCC(=O)O`, for which the compound was classed as inactive in [1] and in assay [8]. Also, the AC50 is 35.9 µM (active) with NCBI gene 24521, 15.9 µM (active) in [3] and 25 µM (active) in assay [4].

As for `CCOC(=O)c1ccc(C2CCC(NC[C@H](O)COc3ccc(O)c(NS(C)(=O)=O)c3)CC2)cc1` (stereo not given in full), in assay [7], the result was inactive. In addition, the AC50 in assay [3] was 18.4 µM (active); in [4] it was 3.33 µM (active).

Regarding `COc1ccc(-n2nc(C(F)F)cc2-c2ccc(S(C)=O)cc2)cc1` (stereo not given), the compound was classed as inactive in assay [9], in [7], in assay [5] and in assay [4].

As to `Cc1ccc(N)cc1O`, the compound was classed as inactive in assay [2].

On to `COc1ccc(/C=C/S(=O)(=O)NC(=O)c2ccc(C)cc2Cl)cc1`, for which, in assay [7], the result was inactive.

Turning to `CCOC(=O)CC(CC(=O)OCC)(OC(C)=O)C(=O)OCC`, the compound was called inactive in assay [9] and in [5].
